About 83,000 compounds went through this panel and 20% of them were active in at least one assay; those are over-represented in the sample as a whole.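 For each line, cells grew in 96-well plates with the test compound present at a single concentration for 48 hours.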 Calls of active or inactive are those of the source.

This assay concerns SR leukemia. The experiment in a line: NCI-60 one-dose screen, 48 h (100 = growth as untreated, 0 = no growth, -100 = all killed). To be noted: 10 µM unless noted. On the procedure:
Growth inhibition of the SR human tumor cell line is measured as a screen for anti-cancer activity. Cells are grown in 96 well plates and exposed to the test compound for 48 hours. Compounds are tested at a single concentration, which is 10^-5 M for most compounds. The reported endpoint is percent growth (GI% or GIPRCNT), where numbers from 0 - 100% represent growth inhibition, and numbers from -100% - 0 represent cell death. For example, a value of 40 represents 60% growth inhibition. A value of 0 means no net growth occurred over the course of the experiment. A value of -40 indicates 40% of cells at the beginning of the experiment died by the end of the experiment. A value of -100 means all cells are dead at the end of the experiment.
NCI-60 Human Tumor Cell Lines Screen was performed using the standard one-dose NCI protocol, which is described in more detail at https://dtp.cancer.gov/discovery_development/nci-60/default.htm.
Compounds with GIPRCNT values below 10 were considered active. Activity score was based on GIPRCNT using the following formula: […]
Score is 0 for GIPRCNT values of 100 or above, 50 for GIPRCNT values of 0, and 100 for GIPRCNT values of -100.
`O=C1C(=Cc2cn(Cc3ccccc3)c3ccccc23)C(=O)N(Cc2ccccc2)C(=O)N1Cc1ccccc1`: the growth was 87.2% (inactive). As to `O=C(CC1(O)C(=O)N(Cc2ccccc2)c2ccc(Cl)cc21)c1ccc(C(=O)NCC2CCC3(CC2)OOC2(CCCCC2)OO3)cc1` (stereo not given), the growth is -44.2% (active). Take `CC[C@]12C=CCN3CC[C@@]4(c5ccc(OC)cc5N(C)[C@H]4[C@@](O)(C(=O)OC)[C@@H]1OC(=O)CCCC[P+](c1ccccc1)(c1ccccc1)c1ccccc1)[C@@H]32`: the growth is 17.9% (inactive). Consider `CC(C)=CCC/C(C)=C/C=N\N=C(/N)N[N+](=O)[O-]`, for which the growth is 83.6% (inactive). Turning to `Cc1cccc(N2CCN(C(C)C#N)CC2)c1` (stereo not given), the growth was 98.2% (inactive). Then `C[C@]12CCc3sc(-c4ccccc4O)nc3C1=CC[C@@H]1[C@@H]2CC[C@]2(C)C(=O)CC[C@@H]12`, with 109% (inactive); and `CC(C)(C)C(=O)OCOP(=O)(NCc1ccccc1)C1CCCN(O)C1=O` (stereo not given), with 9.38% (active). Then `CCOC(=O)c1c(C)n(Cc2ccccc2)c2cc(CN(C)C)c(O)cc12`, with 17.8% (inactive).

With `O=C(NCCN1CC1)C(=O)NCCN1CC1`, the growth is 19% (inactive). With `CC(=O)O[C@H]1C(=O)[C@@]2(C)[C@H]([C@H](OC(=O)c3ccccc3)[C@]3(O)C[C@H](OC(=O)[C@H](OC(=O)OCC4COC(C)(C)O4)[C@@H](NC(=O)c4ccccc4)c4ccccc4)C(C)=C1C3(C)C)[C@]1(OC(C)=O)CO[C@@H]1C[C@@H]2O` (stereo not given in full) the figure was 35.7% (inactive); with `COC1OC(CO)C(O)C(O)[CH]1[Hg][O]C(C)=O` (stereo not given), 64.3% (inactive).

For the compound `COc1ccc(S(=O)(=O)Nc2c(/C=C\c3cc(OC)c(OC)c(OC)c3)ccc(OC)c2O)cc1OC`, the growth was 15.9% (inactive). Turning to `CCCc1cc(O)c2c3c(c(=O)oc2c1)CN(C)CC3`, the growth was 15.8% (inactive). Then `COc1cc2c(=O)n(C3CCCCCCC3)c3c4cc[nH]c4ncc3c2cc1OC`, with 17.4% (inactive); and `O=C(N/N=C/c1ccc(N(CCCl)CCCl)cc1)c1cccc2ccccc12`, with 24.2% (inactive); and `Fc1ccc(N2COOC3(OOC2)C2CC4CC(C2)CC3C4)cc1`, with -19.2% (active). For the compound `O=NN1CCCc2cccc(O)c21`, the growth is 1.91% (active). Regarding `COC(=O)CC[C@H](Cc1ccccc1)NC(=O)c1csc([C@@H](C[C@H](C(C)C)N(C)C(=O)[C@@H](NC(=O)[C@H]2CCCCN2C)C(C)C)OC(C)=O)n1`, the growth is 13.9% (inactive). `Cc1c(NS(=O)(=O)c2ccccc2)ccc([N+](=O)[O-])c1Cl`: the growth is 73.8% (inactive). As to `CN(C)C(=O)Oc1ccccc1-c1ccccc1`, the growth is 103% (inactive). Then `CN1C(=O)C(=Cc2cn(Cc3ccccc3)c3ccccc23)C(=O)N(C)C1=O`, with 68.6% (inactive); and `CCOC(=S)S[C@H]1C[C@@H]2[C@H](CC[C@]3(C)C(=O)CC[C@@H]23)[C@@]2(C)CCC(=O)C=C12`, with 106% (inactive). With `CNC(=O)Oc1ccc(N(C)C)cc1C(C)C` the figure was 123% (inactive). Then `COc1cc([N+](=O)[O-])c2nc(C)ccc2c1[N+](=O)[O-]`, with 82.2% (inactive); and `COc1ccc(/C=C\c2cc(OC)c(OC)c(OC)c2)cc1OCC(=O)Nc1nc2ccc(F)cc2s1`, with 13.8% (inactive); and `CCCCCCCCCCCCCCCCCCOc1ccccc1COP(=O)(O)OOCC[N+](C)(C)C`, with -8.81% (active). `C[CH2][Sn]([Cl])([Cl])[CH2]C.Oc1ccccc1C=NCCN=Cc1ccccc1O`: the growth is 103% (inactive).

Turning to `COC(=O)[C@@]1(O)C[C@H]2O[C@]1(C)n1c3ccccc3c3c4c(c5c6ccccc6n2c5c31)C(=O)NC4`, the growth was -18.3% (active). As to `[Cl][Hg][c]1cc(Br)cc(Br)c1`, the growth is -16.6% (active). Then `C[C@]12CC[C@@H]3c4ccc(Oc5nc(N6CC6)nc(N6CC6)n5)cc4CC[C@H]3[C@@H]1CCC2=O`, with -5.09% (active). `CSc1nc(Cl)cc(N2CC2)n1`: the growth is 109% (inactive). As for `COC(=O)[C@@H](C)C[C@H](Cc1cn(C)c2ccccc12)NC(=O)c1csc([C@@H](C[C@H](C(C)C)N(C)C(=O)[C@@H](NC(=O)[C@H]2CCCCN2C)C(C)C)OC(C)=O)n1`, the growth is 13.2% (inactive). With `Cn1cccc1C1CC(=O)N(CCC[Se]C#N)C1=O` (stereo not given), the growth is 21.2% (inactive). As to `CC[C@H](C)[C@H](NC(=O)[C@H]1CCCCN1C)C(=O)N(C)[C@H](C[C@@H](OC(C)=O)c1cccc(C(=O)N[C@@H](Cc2ccccc2)C[C@H](C)C(=O)O)n1)C(C)C`, the growth was 18% (inactive). On to `COc1cc([C@@H]2c3cc4c(cc3[C@H](OC(C)=O)[C@H]3COC(=O)[C@@H]23)OCO4)cc(OC)c1OC`, for which the growth is 15.6% (inactive). With `Clc1ccc(CO/N=C(\Cn2ccnc2)c2ccc(Cl)cc2Cl)c(Cl)c1`, the growth was -13.7% (active).

Turning to `COc1ccc(Nc2ccc([N+](=O)[O-])cc2[N+](=O)[O-])cc1CN(CCCl)CCCl`, the growth is 7.8% (active). On to `COC(=O)C12CC(NC(=O)c3csc([C@@H](C[C@H](C(C)C)N(C)C(=O)[C@@H](NC(=O)[C@H]4CCCCN4C)C(C)C)OC(C)=O)n3)(C1)C2`, for which the growth was 15.2% (inactive). On to `CCCCCCC(=O)NC1=C(N2CC2)C(=O)C(NC(=O)CCCCCC)=C(N2CC2)C1=O`, for which the growth is 40.7% (inactive). As for `COc1ccc2c(c1)c(C1(O)CC(CSC#N)OC1=O)cn2C(=O)c1ccc(Cl)cc1` (stereo not given), the growth was 84.8% (inactive).

Source of the values: PubChem BioAssay (NCI).
